Our source for the Potency and outcome values is PubChem BioAssay (Tox21).

Experiment [1] can be described thus: qHTS assay to identify small molecule antagonists of the glucocorticoid receptor (GR) signaling pathway - cell viability counter screen (AID 720693; note: nearly all actives have a fitted effect of over 55% in size; note: potency is the fitted concentration of half-maximal effect). (In general: Quantitative high-throughput screening tests each substance at several concentrations.)
A short description of experiment [2]: qHTS assay for identifying genotoxic compounds that show differential cytotoxicity against isogenic chicken DT40 cell lines with known DNA damage response pathways - wild type cell line (AID 743012). Note: nearly all actives have a fitted effect of over 60% in size. Note: potency is the fitted concentration of half-maximal effect. Summed up:
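First, wild type DT40 cells were plated at 300 per well and equilibrated about 0.5 h at 37 C/5% CO2. Next, compounds in DMSO were added and exposure lasted 40 h. Finally, CellTiter-Glo was added for 30 min at room temperature and luminescence recorded.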

Experiment [3] in a line: qHTS assay for identifying genotoxic compounds that show differential cytotoxicity against isogenic chicken DT40 cell lines with known DNA damage response pathways - Rev3 mutant cell line (AID 743014). Note: nearly all actives have a fitted effect of over 55% in size. Note: potency is the fitted concentration of half-maximal effect.
The nature of experiment [4]: qHTS assay for identifying genotoxic compounds that show differential cytotoxicity against isogenic chicken DT40 cell lines with known DNA damage response pathways - Rad54/Ku70 mutant cell line (AID 743015). Note: nearly all actives have a fitted effect of over 60% in size. Note: potency is the fitted concentration of half-maximal effect.
Experiment [5] is described as follows: qHTS assay to identify small molecule antagonists of the androgen receptor (AR) signaling pathway - cell viability counter screen (AID 743033; note: nearly all actives have a fitted effect of over 45% in size).
Experiment [6] is described as follows: qHTS assay to identify small molecule antagonists of the androgen receptor (AR) signaling pathway using the MDA cell line - cell viability counter screen (AID 743041; note: nearly all actives have a fitted effect of over 45% in size; note: potency is the fitted concentration of half-maximal effect). Summed up:
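Viability counter screen run alongside the AR antagonist reporter: cells seeded 5 h before compound, R1881 added, 16 h incubation at 37C without CO2, fluorescent CellTiter-Fluor signal quantified.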

Experiment [7] deals with Androgen receptor (Homo sapiens) (UniProt P10275). As to the kind of experiment: qHTS assay to identify small molecule antagonists of the androgen receptor (AR) signaling pathway (AID 743035; active = well fitted inhibition curve with a large enough effect in the signal ratio in the repeat runs, not every such curve was filed as active; the % refers to the signal ratio). Summed up:
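Beta-lactamase FRET read (2 h RT incubation with LiveBLAzer B/G) following 16 h of compound plus R1881 treatment of AR-UAS-bla HEK293 cells, which had been pre-incubated 4 h at 37C.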

For experiment [8] the target is unchanged. As to the kind of experiment: qHTS assay to identify small molecule agonists of the androgen receptor (AR) signaling pathway using the MDA cell line (AID 743040; note: nearly all actives have a fitted effect of over 20% in size). The method, boiled down: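 Luminescence from ONE-Glo, read after 30 min at room temperature, reflects MMTV-driven luciferase in MDA-kb2 cells (AR- and GR-responsive). Treatment lasted 16 h at 37C, 0% CO2.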

Experiment [9] has the same target. As to the kind of experiment: qHTS assay to identify small molecule antagonists of the androgen receptor (AR) signaling pathway using the MDA cell line (AID 743042; note: nearly all actives have a fitted effect of over 55% in size). Summed up: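 MDA-kb2 cells (human breast carcinoma, stably carrying an MMTV-luciferase reporter responsive to AR and GR) were plated at 3,000 cells/well and preincubated 5 hr at 37C, then given compound plus R1881 agonist for 16 h. ONE-Glo luminescence was read.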

Experiment [10] has the same target. As to the kind of experiment: qHTS assay to identify small molecule agonists of the androgen receptor (AR) signaling pathway (AID 743036; active = well fitted activation curve with a large enough effect in the signal ratio in the repeat runs, with a control signal flat, not every such curve was filed as active; the % refers to the signal ratio). The method, boiled down: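 Reporter line: GeneBLAzer AR-UAS-bla-GripTite (HEK293). Steps: plate cells, 4 h rest, add compounds, 16 h at 37C, add LiveBLAzer B/G substrate, 2 h at RT, read fluorescence.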

Where “and” joins values, the source holds several entries; their conditions need not be identical. Equal entries are not always repeated. Records with an inconclusive call do not appear. The source holds several records for some structures; these can differ, active in one and inactive in another. Calls of active or inactive are those of the source. Unless noted, calls come from the whole dose curve; as a rule, active = well fitted curve in the direction sought with a large enough effect in the repeat runs; inconclusive = weak or mixed curves; inactive = no such curve, though single readings can be large; an effect the other way counts as inactive or inconclusive.

Chain of Androgen receptor (Homo sapiens) (P10275 whole entry, looked up): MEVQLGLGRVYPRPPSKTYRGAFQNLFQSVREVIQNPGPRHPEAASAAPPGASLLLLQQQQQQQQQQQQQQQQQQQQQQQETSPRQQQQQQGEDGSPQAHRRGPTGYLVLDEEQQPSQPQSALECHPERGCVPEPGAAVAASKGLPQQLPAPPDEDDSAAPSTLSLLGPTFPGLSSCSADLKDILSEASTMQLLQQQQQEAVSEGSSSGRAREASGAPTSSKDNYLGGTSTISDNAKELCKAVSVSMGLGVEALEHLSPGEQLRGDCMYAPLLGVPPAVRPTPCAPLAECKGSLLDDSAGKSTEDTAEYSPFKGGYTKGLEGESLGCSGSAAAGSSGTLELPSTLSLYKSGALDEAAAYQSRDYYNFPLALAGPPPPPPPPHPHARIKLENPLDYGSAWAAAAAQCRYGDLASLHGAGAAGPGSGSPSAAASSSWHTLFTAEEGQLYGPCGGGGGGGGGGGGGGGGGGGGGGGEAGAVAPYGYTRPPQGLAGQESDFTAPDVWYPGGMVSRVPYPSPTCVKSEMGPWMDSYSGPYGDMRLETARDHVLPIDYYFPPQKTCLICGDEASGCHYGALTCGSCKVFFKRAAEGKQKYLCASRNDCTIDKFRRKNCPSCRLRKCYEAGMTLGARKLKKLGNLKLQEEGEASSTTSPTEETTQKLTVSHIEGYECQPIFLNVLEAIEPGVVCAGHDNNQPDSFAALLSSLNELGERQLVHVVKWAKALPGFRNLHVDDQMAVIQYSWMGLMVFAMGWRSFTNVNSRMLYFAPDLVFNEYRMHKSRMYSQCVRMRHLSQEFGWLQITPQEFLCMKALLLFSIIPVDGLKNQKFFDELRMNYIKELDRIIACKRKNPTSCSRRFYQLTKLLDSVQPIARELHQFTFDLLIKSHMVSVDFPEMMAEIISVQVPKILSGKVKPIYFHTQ

For the compound `CCOc1ccccc1O[C@H](c1ccccc1)[C@H]1CNCCO1`, the Potency entry in [1], in [5] and in experiment [6] was “inactive” each time. In addition, the figures for the Potency in experiment [2], in [3] and in [4] were 29.8 µM (active), 26.6 µM (active) and 13.3 µM (active), respectively.

Take `C=CC(C)(CCC=C(C)C)OC(=O)CC(C)C` (stereo not drawn): the Potency result in experiment [1], in experiment [2], in experiment [3], in experiment [4], in [5] and in experiment [6] was “inactive” each time.

As to `Cc1ccc(CO)cc1`, the Potency result in experiment [1], in experiment [2], in [3], in [4], in [5] and in [6] was “inactive” throughout.

For `CN1CC(=O)N2[C@H](c3ccc4c(c3)OCO4)c3[nH]c4ccccc4c3C[C@@H]2C1=O`, the Potency entry in experiment [1], in [2], in experiment [3], in experiment [4], in experiment [5] and in experiment [6] was “inactive” throughout.

For the compound `C=Cc1ccc(S(=O)(=O)O)cc1`, the Potency result in experiment [1], in experiment [5] and in experiment [6] was “inactive” in each case. Moreover, the Potency result in experiment [2] is “inactive and 30.6 µM (active)”; in experiment [3], “inactive and 38.6 µM (active)”; in experiment [4] it was “inactive and 2.17 µM (active)”.

In the case of `COc1ncnc(NS(=O)(=O)c2ccc(N)cc2)c1OC`, the Potency entry in experiment [1], in experiment [2], in [3], in [4], in experiment [5] and in [6] was “inactive” throughout.

In the case of `C[C@@]12CCC[C@H]1[C@@H]1CC[C@H]3C[C@@H](O)CC[C@]3(C)[C@H]1CC2`, the Potency result in [1], in [2], in experiment [3], in [4], in experiment [5] and in experiment [6] was “inactive” throughout.

Turning to `O=[N+]([O-])c1ccc(O/N=C/c2cc(Br)c(O)c(Br)c2)c([N+](=O)[O-])c1`, the Potency entry in experiment [1], in [2], in experiment [3], in [4] and in [6] was “inactive” throughout.

Turning to `O=C1NC(=O)c2cc([N+](=O)[O-])ccc21`, the Potency entry in [1], in experiment [2], in experiment [3], in [5], in [7] and in [6] was “inactive” each time. The Potency entry in experiment [9] is “inactive”. For the same compound, the compound was classed as inactive in experiment [8].

On to `CC(C)C(O)(c1ccc(OC(F)(F)F)cc1)c1cncnc1` (stereo not drawn), for which the Potency entry in experiment [1], in [5] and in experiment [6] was “inactive” each time. The Potency in [2] is 48.4 µM (active); in experiment [3], 27.2 µM (active); in experiment [4], 48.4 µM (active).

Turning to `CCCCCCCC/C=C\CCCCCCCCCCCC(=O)O`, the Potency entry in experiment [1], in experiment [2], in experiment [3], in experiment [4], in experiment [5] and in experiment [6] was “inactive” in each case. In experiment [9], the Potency entry is “inactive”.

On to `C=C(C)C(=O)OCCCCCCCCCCCCC`, for which the Potency entry in experiment [1], in [2], in [3], in experiment [4], in experiment [5] and in experiment [6] was “inactive” each time.

For `Nc1ccc(N=Nc2ccccc2)c(N)c1`, the Potency entry in experiment [1], in [5] and in [6] was “inactive” each time. Besides, the Potency in experiment [2] is 53.3 µM (active); in [3], 53.3 µM (active); in [4], 59.8 µM (active).

Turning to `CN(C)CCN1C(=O)c2ccccc2N(C)c2ccccc21`, the Potency entry in experiment [1], in [2], in [3], in [4], in experiment [5] and in [6] was “inactive” in each case.

As to `CCc1ccccc1`, the Potency result in experiment [1], in [2], in experiment [3], in experiment [4], in experiment [5] and in experiment [6] was “inactive” throughout.

As for `c1ccc(C[n+]2cccc3ccccc32)cc1`, the Potency entry in experiment [1] is “inactive”. The Potency in experiment [2] was 54.5 µM (active); in experiment [3], 27.3 µM (active); in experiment [4], 27.3 µM (active); in experiment [6], 61.1 µM (active).

As for `Cc1c(C)c2c(c(C)c1OC(=O)CCC(=O)OCCO)CC[C@@](C)(CCC[C@H](C)CCC[C@H](C)CCCC(C)C)O2`, the Potency is 21.3 µM (active) in [1], 11.9 µM (active) in experiment [2] and 10.6 µM (active) in experiment [3]. In addition, in experiment [5], the Potency result is “inactive”.

For the compound `CC1=C(Br)C(=O)C(Br)=C/C1=C(/c1ccccc1S(=O)(=O)O)c1cc(Br)c(O)c(Br)c1C`, the Potency entry in [1] is “inactive”. Besides, the Potency in [2] was 20.8 µM (active); in experiment [3], 20.8 µM (active); in experiment [4], 20.8 µM (active); in [6], 41.5 µM (active).

Take `O=C(OC(=O)c1ccccc1)c1ccccc1`: the Potency result in [1], in experiment [2], in experiment [4], in [5], in experiment [7] and in [9] was “inactive” in each case. The compound was classed as inactive in [8].

`CC/C=C1/OC(=O)c2ccccc21`: the Potency entry in [1], in experiment [2], in experiment [4], in experiment [5], in experiment [7] and in experiment [6] was “inactive” in each case. The Potency result in experiment [9] is “inactive”. For the same compound, the compound was called inactive in [10] and in experiment [8].

As to `CCOC(=O)c1ccc(I)cc1`, the Potency result in [1], in experiment [2], in experiment [3], in experiment [5] and in experiment [6] was “inactive” throughout.

With `O=C1c2ccccc2C(=O)C1c1ccc(Br)cc1`, the Potency entry in experiment [1], in [2], in experiment [4], in [5], in [7] and in experiment [6] was “inactive” throughout. In experiment [9], the Potency entry was “inactive”. Further, the result in experiment [8] was inactive.

On to `Nc1nnc(-c2ccc([N+](=O)[O-])o2)o1`, for which the Potency result in experiment [1] is “inactive”. In addition, the Potency was 24.3 µM (active) in experiment [2], 19.3 µM (active) in [3] and 61.1 µM (active) in experiment [6].

`O=C1C(=O)c2ccccc2C(O)=C1C1CCC(c2ccc(Cl)cc2)CC1` (stereo not drawn): the Potency result in experiment [1], in experiment [3], in [5] and in experiment [6] was “inactive” each time. Also, the Potency in experiment [2] was 5.07 µM (active).

Take `CCC(C)COC(C)=O` (stereo not drawn): the Potency entry in experiment [1], in experiment [2], in [3], in experiment [5] and in [6] was “inactive” each time.

Consider `NNC(=O)CP(=O)(c1ccccc1)c1ccccc1`, for which the Potency entry in [1], in [2], in experiment [4] and in [5] was “inactive” throughout.

Take `CN1C[C@H](C(=O)N[C@]2(C)O[C@@]3(O)[C@@H]4CCCN4C(=O)[C@H](Cc4ccccc4)N3C2=O)C[C@@H]2c3cccc4[nH]cc(c34)C[C@H]21`: the Potency result in experiment [1], in [5] and in [6] was “inactive” each time. For the same compound, the Potency is 23.7 µM (active) in experiment [2] and 29.8 µM (active) in experiment [3].

`Cc1ccco1`: the Potency entry in experiment [1], in experiment [2], in experiment [3], in experiment [5] and in experiment [6] was “inactive” in each case.

`COC(=O)CCS`: the Potency result in [1], in experiment [2], in experiment [3], in [5] and in experiment [6] was “inactive” throughout.

For `Cc1ccc(OC(=O)c2ccccc2O)cc1`, the Potency entry in experiment [1], in experiment [2], in experiment [3], in experiment [5] and in [6] was “inactive” in each case.
